sPLA2-III inh = Blocks human group III sPLA2 activity; Q9NZ20; QFRET BODIPY PC-A2 liposome hydrolysis, fluorescence; inhibition, % at 12.2 µM; 0.56% of 370,000 active; AID 743126;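 active means inhibition above mean plus 3 SD of compounds lying within the high and low control bounds, cut at about 19% in these data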;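 further: 0% = median of test compound wells and 100% = no enzyme DMSO wells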
MsrA act = activators of bovine methionine sulfoxide reductase A. activation, % at 10.6 µM. purified bovine MsrA, absorbance read-out. 0.3% of 360,000 active; in the data active means activation above about 7.5%;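 further: 0% = vehicle and 100% = reference activator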
MsrA inh = inhibits bovine methionine sulfoxide reductase A | purified bovine MsrA, absorbance read-out | inhibition, % at 15.5 µM | 0.75% of 360,000 active; in the data active means inhibition above about 4.5%;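 further: 0% = vehicle wells with enzyme and 100% = reference inhibitor wells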
rCAG RNA binder = molecules binding r(CAG) RNA repeats | r(CAG) RNA repeat, TO-PRO-1 dye displacement fluorescence | AID 651821 | 1.3% of 370,000 active | inhibition, % at 3 µM;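 active means inhibition above the plate cutoff, the mean of all test compounds on that plate plus 3 SD, cut at about 35% in these data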;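 further: 0% = DMSO alone and 100% = 100 µM mitoxantrone as full dye displacement; higher means more dye released from RNA so lower well fluorescence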
rCAG bind conf = r(CAG) RNA repeat binding, confirmation. shares compounds with rCAG RNA binder. TO-PRO-1 dye displacement fluorescence. inhibition, % at 3 µM. 70% of 4,300 active. AID 652065;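 active means inhibition above a per-plate cutoff, the mean inhibition of sample wells plus 3 SD, cut at about 35% in these data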;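 further: loss of TO-PRO-1 fluorescence as compound displaces dye from 1x1 AA loop RNA; 0% = DMSO only wells and 100% = 100 µM mitoxantrone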
dCAG dye counter = counter-screen for rCAG RNA binders: DNA CAG dye complex inhibitors. shares compounds with rCAG RNA binder. d(CAG) DNA oligo TO-PRO-1 dye displacement, fluorescence. inhibition, % at 3 µM. 94% of 4,300 active;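 active means inhibition above its plate's cutoff, the mean test-well inhibition plus 3 SD, cut at about 4.8% in these data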;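 further: 0% = DNA dye mix with DMSO and 100% = 100 µM mitoxantrone; hits displace the dye from DNA and so lower well fluorescence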
dCAG dye DR = disrupts DNA CAG TO-PRO-1 complex in dose response; DNA CAG/GTC duplex TO-PRO-1 dye displacement fluorescence; IC50, µM; 20% of 250 active; shares compounds with rCAG RNA binder; in the data active means IC50 below about 10 µM
The depositor's hits bear a star; i = inactive; . = not tested or not shown. Shown are actives, neighbours in structure and some others; about 2.8% of the full set was active somewhere.

SMILES | sPLA2-III inh | MsrA act | MsrA inh | rCAG RNA binder | rCAG bind conf | dCAG dye counter | others
COc1ccc(C(CC(=O)NCc2ccccc2)C(C)C)cc1 (configuration not stated) | 0 | -1 | 0 | -4 | . | .
CN(CC(=O)Nc1cccc(F)c1)CC(=O)N1CCc2ccccc21 | -1 | -3 | 0 | 0 | . | .
COc1ccc(C(=O)Nc2ccc(S(=O)(=O)Nc3onc(C)c3C)cc2)c(OC)c1 | -19 | -9 | 1 | 41* | 20 | 4
O=C(NN=Cc1ccccc1OC(F)F)c1ccc(NS(=O)(=O)c2cccs2)cc1 | -20 | 1 | 3 | 27 | . | .
CC(=O)Nc1cccc(NC(=O)CCNC(=O)c2ccc(Cl)cc2)c1 | 10 | -2 | 3 | -2 | . | .
Cc1ccc(NC(=O)C2CC3CCC2C3)c(C)c1 (configuration not stated) | 15 | . | . | . | . | .
COC(=O)C1CCN(S(=O)(=O)CCNC(=O)c2cccc(OC)c2)CC1 | -6 | -8 | 0 | -1 | . | .
COc1ccc(NC(=S)Nc2ccc3snnc3c2)cc1 | 1 | -14 | 0 | 10 | . | .
Cc1cc(C)nc(OC(C(=O)O)C(OCCc2ccccc2)(c2ccc(F)cc2)c2ccc(F)cc2)n1 (configuration not stated) | -21 | -2 | 1 | 36* | 49* | 11*
Cc1cc(/C=C2\C(=N)N3N=C(c4ccco4)SC3=NC2=O)c(C)n1Cc1ccccc1 | -11 | 1 | 0 | 59* | 69* | 30* | dCAG dye DR=i
O=S(=O)(NC(=NCc1ccccc1)c1ccccc1F)c1ccccc1 | 3 | -2 | 1 | -3 | . | .
Cc1ccc(C(=O)O)cc1-c1ccc(/C=C2/NC(=O)N(c3ccccc3)C2=O)o1 | -44 | -6 | 1 | 62* | 60* | 22*
NCc1csc(NC(=O)Nc2cccc(C(F)(F)F)c2)n1 | 10 | -1 | 1 | 53* | 51* | 11* | dCAG dye DR=>30
CC(C)C(NS(=O)(=O)c1cccc2nsnc12)C(=O)N1CCCCC1 (configuration not stated) | 5 | 2 | 0 | -3 | . | .
CC(C)C(Sc1nc(-c2ccccc2)cc(-c2ccccc2)c1C#N)C(=O)O (configuration not stated) | -32 | 0 | 0 | 83* | 86* | 51*
CCOC(=O)C1=C(CC)Nc2ccccc2N/C1=N\S(=O)(=O)c1ccc(C(=O)OCC)cc1 | -29 | -7 | 2 | 41* | 40* | 9.1*
COc1cc(-c2cc(-c3ccccc3)nc(SCC(=O)Nc3nccs3)c2C#N)cc(OC)c1OC | 3 | -7 | 1 | 8 | . | .
C[C@@H]1CCCCO[C@H](CN(C)Cc2ccc(C(=O)O)cc2)[C@H](C)CN([C@@H](C)CO)C(=O)c2cc(NC(=O)Nc3ccc(C(F)(F)F)cc3)ccc2O1 | -61 | -8 | 0 | 50* | 53* | 15*
CCOC(=O)C1=C(c2ccccc2)N=c2s/c(=C\c3ccco3)c(=O)n2C1c1cccs1 (configuration not stated) | 5 | -5 | 2 | 44* | 29 | 20*
CC(C)(C)c1ccc(CC(=O)N2CCC2(C)C(=O)NS(=O)(=O)c2ccccc2Cl)cc1 (configuration not stated) | -13 | 0 | 0 | 41* | 34 | 8.3*
Cc1ccc2nc(-c3cccc(Br)c3)c(Cc3ccccc3C(F)(F)F)n2c1 | -19 | -2 | 0 | 35* | 22 | 4.8*
O=C(NC(=S)NCc1ccccc1)c1cccs1 | 2 | -4 | 4 | -1 | . | .
COc1ccc(C)cc1NC(=O)NNC(=O)c1cc2ccccc2cc1O | 14 | -13 | 0 | 58* | 42* | 15*
Cc1sc(NC(=O)C2CCCO2)c(C(N)=O)c1C (configuration not stated) | 1 | -10 | 3 | 42* | 12 | 3
O=C(COc1ccc(Cl)cc1Cl)Nn1c(=S)[nH]c2ncccc2c1=O | 19 | -2 | 0 | 2 | . | .
Cc1ccc(S(=O)(=O)Nc2c(C(=O)O)[nH]c3ccccc23)cc1C | -22 | -2 | 0 | 46* | 34 | 11*
COc1cc([N+](=O)[O-])ccc1NC(=S)NNC(=O)CCC(=O)Nc1ccccc1Cl | 6 | -3 | 1 | 64* | 49* | 14*
COC(=O)/C(C#N)=C/c1ccc(N2CCOCC2)c([N+](=O)[O-])c1 | 5 | -1 | 2 | -1 | . | .

Source: PubChem
